One assay has as its target Albumin (Bos taurus) (UniProt P02769). The assay can be described thus: bovine serum albumin binders on microarray, profiling panel, artefact control for SMM control protein annotation, biochemical, small-molecule microarray, Alexa647 label, 635/667 nm fluorescence (AID 1118).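 Also: score merges 667 nm emission intensity and signal-to-noise per printed compound spot.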 The settings on record: BSA-A647 binding, fluorescence 635 nm, higher = more signal.
Assay [1] can be described thus: small-molecule microarray binders of probe aXIP, primary screen, biochemical, NeuroSMM set, 635/667 nm fluorescence (AID 1119).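 Also: probe is the protein aXip251-270 applied at 1 µg/mL to compound-printed slides; binding of probe to printed compounds measured as 667 nm fluorescence plus signal to noise.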 The settings on record: higher = more signal, called active from +8 up or from −8 down.
A short description of assay [2]: small-molecule binders of probe aNOTCH3, primary screen, biochemical, small-molecule microarray, 635/667 nm fluorescence (AID 1120).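 Also: probe is a biotin-tagged antibody raised against NOTCH3 rather than NOTCH3 protein; score merges spot fluorescence near 667 nm with spot signal to noise.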 The settings on record: higher = more signal.
Assay [3] is described as follows: small-molecule binders of probe aNOTCH2, primary screen, biochemical, small-molecule microarray, 635/667 nm fluorescence (AID 1121).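 Also: score merges feature fluorescence read at 667 nm with its signal to noise.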 The settings on record: higher = more signal.
For assay [4], the target named is Carbonic anhydrase 2 (Homo sapiens) (UniProt P00918). The experiment in a line: CAII small-molecule binders, profiling panel, biochemical, small-molecule microarray, Alexa647-labelled CAII (AID 1122). The settings on record: CAII-A647 binding fluorescence, higher = more signal.
Assay [5] is described as follows: COS7 lysate on small-molecule microarray, probe aHis, 635 nm (AID 1123).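 Also: z-score combines 667nm fluorescence intensity with signal-to-noise per printed compound spot.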 The settings on record: COS7 cell lysate, fluorescence, higher = more signal.
Assay [6] can be described thus: compound binding in COS7 lysate, probe aLAP1, primary screen, cell lysate, small-molecule microarray (AID 1124).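 Also: lysate comes from COS7 cells expressing LAP1 and is applied at 0.3 µg/mL; score merges spot fluorescence near 667 nm with signal-to-noise over triplicate slides.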 The settings on record: probe aLAP1, fluorescence, higher = more signal.
For another assay, the system named is Sam68 (KHDRBS1). The assay can be described thus: Sam68 small-molecule binders, primary screen, biochemical, small-molecule microarray, 635 nm fluorescence (AID 1125).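 Also: score merges 667 nm channel intensity with signal to noise over triplicate slides.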 The settings on record: small-molecule microarray binding, higher = more signal.
The test system of assay [7] is Chordin-like protein 2 (CHRDL2). The experiment in a line: CHRDL2 small-molecule binders, primary screen, biochemical, small-molecule microarray, 635 nm fluorescence (AID 1126).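 Also: printed compound slides probed with Chrdl2 protein at 4 µg/mL for 1 h at 4 C; score merges 667 nm emission intensity with signal to noise over three replicate slides.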 The settings on record: small-molecule microarray binding, fluorescence 635 nm; higher = more signal.
Assay [8] has as its target Concanavalin-A (Canavalia ensiformis) (UniProt P02866). The assay can be described thus: ConA small-molecule binders, primary screen, artefact control for SMM control protein annotation, biochemical, small-molecule microarray, Alexa647 label, 635 nm (AID 1127).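 Also: z combines 667 nm emission intensity with signal-to-noise across three replicate slides.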 The settings on record: ConA-A647 binding fluorescence, higher = more signal.

Active and inactive are the calls of the source.

Albumin (Bos taurus), sequence (P02769 whole entry, looked up): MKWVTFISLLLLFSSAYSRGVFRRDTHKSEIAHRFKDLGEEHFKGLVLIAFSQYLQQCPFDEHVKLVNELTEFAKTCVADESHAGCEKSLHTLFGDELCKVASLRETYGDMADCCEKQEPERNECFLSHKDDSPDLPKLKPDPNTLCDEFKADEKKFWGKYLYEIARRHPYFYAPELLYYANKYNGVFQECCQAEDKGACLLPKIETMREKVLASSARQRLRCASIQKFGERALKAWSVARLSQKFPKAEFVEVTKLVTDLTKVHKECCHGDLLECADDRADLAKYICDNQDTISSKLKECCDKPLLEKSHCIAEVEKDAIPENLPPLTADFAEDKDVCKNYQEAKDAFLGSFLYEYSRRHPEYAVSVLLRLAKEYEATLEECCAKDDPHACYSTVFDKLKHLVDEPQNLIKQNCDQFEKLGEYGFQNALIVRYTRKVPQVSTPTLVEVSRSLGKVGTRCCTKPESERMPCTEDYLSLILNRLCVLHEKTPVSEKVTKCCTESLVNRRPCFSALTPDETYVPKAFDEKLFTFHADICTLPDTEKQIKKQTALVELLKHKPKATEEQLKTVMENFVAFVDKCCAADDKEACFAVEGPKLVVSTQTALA
Concanavalin-A (Canavalia ensiformis), sequence (P02866 whole entry, looked up): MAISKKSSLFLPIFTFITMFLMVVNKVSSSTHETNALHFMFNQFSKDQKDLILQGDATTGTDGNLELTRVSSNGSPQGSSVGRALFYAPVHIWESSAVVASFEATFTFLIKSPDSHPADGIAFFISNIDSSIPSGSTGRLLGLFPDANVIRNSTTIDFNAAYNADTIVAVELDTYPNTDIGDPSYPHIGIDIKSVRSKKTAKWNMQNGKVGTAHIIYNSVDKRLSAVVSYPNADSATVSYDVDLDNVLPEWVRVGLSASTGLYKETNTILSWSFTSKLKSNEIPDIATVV

Consider `O=c1n(Cc2cc3c(cc2Cl)OCO3)c(=O)n2n1CC[C@@H]1C(=NOCc3ccccc3)[C@H]3O[C@H]3[C@@H](O)[C@@H]12`, for which the composite z-score with Albumin (Bos taurus) was 0.0524; in assay [2] it was 0.106; in [3] it was -0.0495; in assay [4], 0.177; in [5], 0.155; in [6], 0.708. The composite z-score in the assay with Sam68 (KHDRBS1) came out at 0.529; in assay [7], 0.6; in [8] it was 0.223. In addition, in assay [1], the composite Z-score is 0.0993 (inactive).

On to `CO[C@H]1COC(=O)CC=C[C@H](C)[C@@H](OC)COC(=O)[C@@H](C)NC(=O)CC=C[C@@H]1C`, for which the composite z-score was -0.614 with Albumin (Bos taurus); -0.173 in assay [2]; -0.169 in assay [3]; -0.581 in assay [4]; -0.629 in assay [5]; 0.304 in [6]. The results for the composite z-score (in the assay with Sam68 (KHDRBS1); in assay [7]; in assay [8]) were -0.0974, 1.47 and -0.897, respectively. The composite Z-score in [1] is 0.611 (inactive).

As for `C#CCCCON=C1C[C@@H](O)[C@@H](O)[C@@H]2[C@@H]3C(=O)N(Cc4ccccc4)C(=O)[C@@H]3CC[C@@H]12`, the composite z-score with Albumin (Bos taurus) is 0.745; in assay [2], -0.03; in assay [3], -0.178; in assay [4], -0.103; in [5], -0.0919; in assay [6], -0.0209. In addition, the composite z-score with Sam68 (KHDRBS1) is -0.492; in [7] it was 0.0362; in assay [8] it was -0.324. Also, in assay [1], the composite Z-score is 0.23 (inactive).

Consider `CCCNC(=O)OC[C@H]1O[C@H](CCON=C(C)CCN2CCCc3nc(C)c(C)cc32)C=C[C@@H]1Oc1ccc(OC)cc1`, for which the composite z-score with Albumin (Bos taurus) is 0.727; in assay [2], 0.0894; in assay [3], -0.0846; in [4], 0.147; in [5] it was 1.21; in assay [6], 0.0156. Also, the composite z-score in the assay on Sam68 (KHDRBS1) worked out at 1.29; in assay [7], 0.0783; in [8] it was 0.925. In assay [1], the composite Z-score was 0.475 (inactive).

As for `CCc1cc2c(nc1CC)CCN(CCC(C)=NO[C@H](C)c1cn([C@@H]3COC[C@H]3O)nn1)C2`, the composite z-score is -0.559 with Albumin (Bos taurus); -0.005 in assay [2]; -0.0554 in assay [3]; 0.202 in assay [4]; -0.394 in assay [5]; 0.111 in [6]. Also, the composite z-score in the assay with Sam68 (KHDRBS1) is 0.325; in [7] it was 0.61; in assay [8], -0.178. The composite Z-score in [1] is 0.577 (inactive).

As to `CCC(=O)[C@@]1(O)C(=O)N2C(=C3C(=O)OCC[C@@H]31)N(Cc1ccccc1)C(C)=C(C(=O)OC)[C@H]2c1ccccc1`, the composite z-score was -0.111 with Albumin (Bos taurus); 0.0597 in [2]; -0.158 in assay [3]; -0.109 in [4]; 0.0028 in [5]; 0.137 in [6]. Moreover, the composite z-score in the assay with Sam68 (KHDRBS1) is 0.431; in assay [7], 0.627; in [8], 0.602. Also, in [1], the composite Z-score was 0.256 (inactive).

For the compound `CC(C)=CCCC(C)=CCON=C1C[C@@H](O)[C@@H](O)[C@@H]2[C@@H]3C(=O)N(Cc4ccccc4)C(=O)[C@@H]3CC[C@H]12`, the composite z-score with Albumin (Bos taurus) is 0.188; in assay [2] it was 0.0493; in [3] it was -0.175; in [4], 0.754; in [5], 1.26; in [6] it was 0.146. For the same compound, the figures for the composite z-score (in the assay with Sam68 (KHDRBS1); in assay [7]; in [8]) were 1.29, 0.955 and 0.541, respectively. In addition, in assay [1], the composite Z-score was 0.4 (inactive).

For the compound `CC(=O)OC[C@H]1O[C@H](C#Cc2ccccc2)C=C[C@@H]1OC(C)=O`, the composite z-score with Albumin (Bos taurus) was 0.243; in assay [2], -0.0328; in assay [3] it was -0.136; in assay [4], 0.0239; in assay [5] it was 0.214; in assay [6], 0.17. Besides, the composite z-score in the assay on Sam68 (KHDRBS1) is 0.182; in assay [7], 0.965; in assay [8], -0.0189. Also, the composite Z-score in assay [1] was -0.005 (inactive).

With `CON=C1[C@H]2CCn3c(=O)n(-c4ccccc4)c(=O)n3[C@H]2[C@H](O)[C@@H]2O[C@H]12`, the composite z-score was 0.103 with Albumin (Bos taurus); -0.0006 in assay [2]; -0.121 in assay [3]; 0.0479 in [4]; -0.364 in assay [5]; 0.0879 in assay [6]. The composite z-score is 0.689 in the assay on Sam68 (KHDRBS1), 0.501 in assay [7] and 0.217 in [8]. Also, the composite Z-score in assay [1] was 0.119 (inactive).

Take `CCN1C(=O)[C@H]2[C@H]3[C@H](O)[C@H](O)CC(=NOCC(C)C)[C@@H]3CC[C@H]2C1=O`: the composite z-score in the assay with Albumin (Bos taurus) was 0.612; in [2] it was 0.179; in assay [3] it was -0.126; in [4], 0.459; in assay [5], 1.1; in [6] it was -0.202. Further, the figures for the composite z-score (in the assay on Sam68 (KHDRBS1); in assay [7]; in assay [8]) were 1.3, 0.72 and 0.0131, respectively. Also, the composite Z-score in assay [1] is -0.0562 (inactive).

Take `O=C(NN=C1C[C@@H](O)[C@@H](O)[C@@H]2[C@@H]3C(=O)N(Cc4ccccc4)C(=O)[C@@H]3CC[C@@H]12)OCc1ccccc1`: the composite z-score with Albumin (Bos taurus) was -0.225; in [2], 0.0591; in assay [3] it was -0.129; in assay [4], -0.362; in [5] it was -0.723; in assay [6], -0.169. The composite z-score is -0.917 in the assay on Sam68 (KHDRBS1), 0.476 in assay [7] and -0.292 in assay [8]. Also, in [1], the composite Z-score is 0.586 (inactive).

Turning to `C=CC[C@@H]1C=C[C@H](ON=C(C)CCC(=O)OC[C@H]2O[C@H](C#Cc3ccccc3)C=C[C@@H]2Oc2ccc(C)cc2)[C@@H](CO)O1`, the composite z-score was 0.791 with Albumin (Bos taurus); -0.0898 in [2]; -0.101 in assay [3]; 0.286 in assay [4]; 1.23 in assay [5]; 0.441 in [6]. For the same compound, the composite z-score in the assay on Sam68 (KHDRBS1) is 1.29; in assay [7], 0.126; in [8], 1.13. The composite Z-score in assay [1] was 0.153 (inactive).

As to `CC(=O)OC[C@H]1O[C@H](CCON=C2[C@H]3CCn4c(=O)n(-c5ccccc5)c(=O)n4[C@H]3[C@H](O)[C@@H]3O[C@H]23)C=C[C@@H]1OC(C)=O`, the composite z-score is 0.378 with Albumin (Bos taurus); 0.348 in [2]; 0.088 in assay [3]; 0.127 in [4]; 0.343 in [5]; -0.0654 in assay [6]. Besides, the composite z-score in the assay with Sam68 (KHDRBS1) was 0.283; in assay [7], 0.47; in assay [8], -0.0333. Also, in [1], the composite Z-score is 0.22 (inactive).

For `CC(=O)O[C@H]1C2=CO[C@H](C)[C@H]3[C@H]4C5=C([C@H](O)[C@H]6O[C@H]6C5=O)[C@H](OC4C)[C@@]23C(=O)[C@@H]2O[C@@H]21` (stereo not given in full), the composite z-score in the assay with Albumin (Bos taurus) is 0.767; in [2] it was 0.0836; in [3] it was -0.0357; in assay [4], 0.357; in assay [5] it was 0.249; in assay [6], 0.228. The results for the composite z-score (in the assay with Sam68 (KHDRBS1); in assay [7]; in assay [8]) were 0.583, 0.0249 and -0.185, respectively. Further, in assay [1], the composite Z-score was 0.719 (inactive).

Turning to `C#CCCCON=C1C[C@@H](O)[C@@H](O)[C@@H]2[C@@H]3C(=O)N(C(C)(C)C)C(=O)[C@@H]3CC[C@H]12`, the composite z-score with Albumin (Bos taurus) was 0.725; in [2], 0.0306; in assay [3] it was -0.0272; in assay [4], -0.466; in assay [5], 0.126; in assay [6], 0.0192. The figures for the composite z-score (with Sam68 (KHDRBS1); in assay [7]; in assay [8]) were -0.454, 0.557 and -0.482, respectively. Besides, the composite Z-score in [1] is -0.483 (inactive).

Take `COc1ccc(O[C@H]2C=C[C@@H](c3ccccc3)O[C@@H]2CON=C(C)CCN2CCc3nc(-c4ccccc4)c(-c4ccccc4)cc3C2)cc1`: the composite z-score with Albumin (Bos taurus) was 0.628; in [2], -0.085; in assay [3], -0.18; in [4], -0.117; in assay [5], -0.0458; in assay [6] it was -0.251. In addition, the figures for the composite z-score (with Sam68 (KHDRBS1); in assay [7]; in [8]) were -0.83, -0.163 and 0.799, respectively. Also, the composite Z-score in assay [1] was -0.508 (inactive).

The values are drawn from PubChem BioAssay.
